# USP7 block – inhibitors of human USP7 deubiquitinase; Ubiquitin carboxyl-terminal hydrolase 7 (Homo sapiens), Q93009; purified USP7, Ub-rhodamine cleavage fluorescence; inhibition, % at 20 µM; 0.3% of 47,000 active; AID 1645854, 2021
# USP10 block – inhibitors of human USP10 deubiquitinase. Ubiquitin carboxyl-terminal hydrolase 10 (Homo sapiens), Q14694. purified USP10, Ub-rhodamine fluorescence, 60 min. inhibition, % at 20 µM. 1.1% of 47,000 active. AID 1645856, 2021
# USP17 block – inhibitors of human USP17 deubiquitinase; purified USP17, Ub-rhodamine cleavage fluorescence, 3 h; Ubiquitin carboxyl-terminal hydrolase 17-like protein 5 (Homo sapiens), A8MUK1; inhibition, % at 50 µM; 6.5% of 47,000 active
# Target sequence (A8MUK1 whole entry, looked up): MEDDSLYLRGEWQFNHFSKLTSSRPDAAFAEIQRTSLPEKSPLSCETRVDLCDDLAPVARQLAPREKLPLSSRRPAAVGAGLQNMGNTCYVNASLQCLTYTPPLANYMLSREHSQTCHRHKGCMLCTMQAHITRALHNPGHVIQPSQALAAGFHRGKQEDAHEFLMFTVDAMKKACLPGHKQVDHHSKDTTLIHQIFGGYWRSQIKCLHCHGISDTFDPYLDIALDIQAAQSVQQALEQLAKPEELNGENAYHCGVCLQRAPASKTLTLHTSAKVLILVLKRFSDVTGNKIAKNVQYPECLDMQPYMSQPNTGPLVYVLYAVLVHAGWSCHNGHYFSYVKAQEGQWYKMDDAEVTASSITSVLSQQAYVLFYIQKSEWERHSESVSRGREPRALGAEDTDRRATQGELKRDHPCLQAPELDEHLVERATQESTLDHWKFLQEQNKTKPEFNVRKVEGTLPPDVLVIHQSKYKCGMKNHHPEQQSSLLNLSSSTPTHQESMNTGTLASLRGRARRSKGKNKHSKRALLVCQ
# USP28 inh – inhibitors of human USP28 deubiquitinase; Ubiquitin carboxyl-terminal hydrolase 28 (Homo sapiens), Q96RU2; purified USP28, Ub-rhodamine cleavage fluorescence, 30 min; inhibition, % at 25 µM; 3% of 47,000 active
# USP8 block – inhibitors of human USP8 deubiquitinase | inhibition, % at 20 µM | Ubiquitin carboxyl-terminal hydrolase 8 (Homo sapiens), P40818 | 4.2% of 47,000 active | purified USP8, Ub-rhodamine cleavage fluorescence, 30 min
# USP30 block – inhibitors of human USP30 deubiquitinase | purified USP30, Ub-rhodamine cleavage fluorescence | inhibition, % at 25 µM | 5.3% of 47,000 active | AID 1645860, 2021
# The depositor's hits bear a star; i = inactive; x = not tested or not shown. Sampled rows, rich in hits. Any-hit rate of the full collection: about 13%. No stated cut-off is given here; in the data, active means inhibition above about 30%; inactive means the rest.
SMILES,USP7 block,USP10 block,USP17 block,USP28 inh,USP8 block,USP30 block
Cc1cccc(S(=O)(=O)Nc2ccc(CCc3nc4ccc(C)cc4[nH]3)cc2)c1,-23,8,-1,36*,6,1
Cc1ccccc1NC(=O)CSc1nnc2ccc(C(=O)NCc3ccccc3)cn12,-5,-1,5,-4,45*,3
CC(C)CNc1nc2c(cc1C(=O)NCC1CC1)CCNCC2,-65,3,0,12,-23,45*
Cc1nc2ccc(NC(=O)c3cccc(C(F)(F)F)c3)cc2nc1C,-5,0,-16,-11,-134,-64
Cc1ccc(-n2c(SCc3ccc(C#N)cc3)nnc2-c2ccccn2)cc1,-27,2,21,18,14,38*
CC(C)CN1C[C@@H]2CN(S(=O)(=O)c3ccccc3)C[C@@H]2C1,0,0,-1,-15,3,0
Cc1nc(C)c(-c2ccc(SCC(=O)Nc3ccc4c(c3)OCCO4)nn2)s1,2,4,-35,-15,-34,-115
Cc1nn(C)c(NC(=O)Nc2ccc(F)cc2F)c1C1=CCCCC1,-59,-1,0,-11,-2,-8
COc1cccc(C(=O)Nc2ccc(N3CCN(C4CCCC4)C3=O)nc2)c1,-5,-1,-5,4,-11,-25
CCn1cc2c3c(cccc31)CN(C(=O)c1c(F)cccc1F)CC2,-27,-4,-54,-55,-39,-221
Cc1c(C)c2ccc(OCC(=O)NCc3ccccn3)c(C)c2oc1=O,6,2,40*,15,2,46*
O=C(CN1CCC2(CC1)N=C(c1ccc(Cl)cc1)C(=O)N2)Nc1ccc(Cl)cc1,1,-3,-7,-7,-10,1
COc1ccc(NC(=O)COC(=O)c2cccc(S(=O)(=O)N(C)c3cccc(Cl)c3)c2)c(OC)c1,2,7,1,5,1,33*
O=C(C1CCN(c2nc3ccc(-c4cccnc4)nc3s2)CC1)N1CCCC1,1,-1,-2,-4,-4,-2
O=C(Oc1ccccc1)C1CCN(C2=NS(=O)(=O)c3ccccc32)CC1,2,5,14,0,14,9
COc1ccc(C(C(=O)NC2CCCC2)N(C(=O)Cn2nnc(-c3ccc(C)o3)n2)c2ccccc2C)cc1 (centres undefined),8,2,22,8,18,1
CN(C(=O)c1ccncc1)[C@H]1CC[C@@]2(C)C[C@H](c3ccccc3)C[C@](C)(O2)[C@@H]1O,5,0,11,81*,20,29
CCC(=O)c1c[nH]c(C(=O)NCCCn2ccnc2)c1,-4,-1,-12,-9,1,-20
Cc1sc(NC(=O)CNc2ccccc2)nc1-c1ccc2c(c1)CCN2C(=O)C(C)C,-9,-2,51*,5,-4,-13
O=C(Cc1cccc2ccccc12)Nc1nc2c(s1)CCc1ccccc1-2,2,9,11,5,15,0
O=C(NCCc1nc(-c2ccncc2)n[nH]1)c1cccc2cccnc12,-2,-1,-15,x,-5,x
Cc1cc(C)cc(NC(=O)N2CCC(c3nnc(-c4ccccc4)o3)CC2)c1,2,4,14,14,13,35*
CC(C(=O)Nc1ccc2[nH]c(=O)[nH]c2c1)N1CCCCCC1 (centres undefined),4,0,6,-1,3,-2
CSc1ccc(CNCc2c(C(=O)O)n(Cc3ccccc3)c3cc(C)ccc23)cc1,-9,20,24,44*,24,58*
Cc1ccc(NC(=O)c2cc3c(s2)CCC3)cc1,-4,14,49*,37*,49*,-26
SMILES,USP7 block,USP10 block,USP17 block,USP28 inh,USP8 block,USP30 block
O=C(CSc1nnc(CNC(=O)c2cccs2)o1)c1ccccc1,1,2,-2,25,0,16
Cc1cc(=O)n(CC(=O)Nc2ccc(F)c(F)c2)c(N2CCCCC2)n1,-62,5,3,8,1,6
NC(=O)C[C@H](NC(=O)[C@H](Cc1ccccc1)n1c(=O)[nH]c2ccccc2c1=O)C(=O)N1CCC(C(=O)O)CC1,3,1,-19,-7,-121,2
CCCCN1CC(C(=O)Nc2ccc(C(=O)Nc3ccc(Cl)cc3)cc2)CC1=O (centres undefined),2,22,21,18,13,64*
O=C(COc1ccc(-c2ccccc2)cc1)N1CCN(C(=O)c2ccco2)CC1,-14,-1,20,-6,-19,31*
O=C(c1ccccc1)N1CCC(c2cccc(Cc3cccc(F)c3)n2)CC1,-10,6,4,43*,-10,4
Cc1ccc(NC(=O)C(C)Sc2nnc(-c3cccnc3)n2C)cc1 (centres undefined),-2,2,3,x,1,x
CC(C)C(NC(=O)COc1ccccc1)C(=O)N1CCc2[nH]c3ccccc3c2C1 (centres undefined),-10,-4,9,-16,63*,-156
Nc1c(-c2nc(-c3ccccc3Cl)no2)nnn1-c1ccc(Cl)cc1,56*,60*,43*,20,94*,40*
O=C(NC(Cc1c[nH]c2ccccc12)c1nc2ccccc2[nH]1)c1ccccc1 (centres undefined),0,-7,34*,-2,42*,-38
Cc1ccccc1OCc1nc2c3cnn(C)c3ncn2n1,1,-2,17,15,-1,35*
CC(c1ccccc1)n1c(-c2ccc(F)cc2)nc2c(c(=O)c3ccccc3n2C)c1=O (centres undefined),8,-3,60*,13,32*,27
Cc1ccc(NC(=O)c2cc(-c3cccnc3)n[nH]2)cc1F,-2,26,40*,34*,99*,49*
O=C(Cn1ccc2ccn(Cc3ccccc3)c2c1=O)NC1CCCC1,-9,-2,39*,27,15,0
CC(=O)c1cccc(NC(=O)c2cnc(NCc3ccccc3F)nc2C)c1,-16,4,-2,8,-33,20
Cc1ccc(N2CCC3(CC2)CC(NC(C)(C)C)CO3)nn1 (centres undefined),-1,-6,-11,-7,-6,-26
CC(=O)c1cccc(NC(=O)C2CCCN(S(=O)(=O)c3cccnc3)C2)c1 (centres undefined),2,2,-14,-11,-8,-11
COc1ccc(-c2cc(-c3nnc(CSc4nc5ccccc5n4C)o3)c3ccccc3n2)cc1OC,-28,-10,58*,17,3,0

# Compound activity (PubChem BioAssay)
